Measurements: PubChem BioAssay (NCI)
The panel holds about 83,000 compounds, 20% with a hit somewhere; the sample as a whole holds those more often.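 The endpoint reported here, percent growth, reads 100 for growth as untreated, 0 for no net growth and -100 for all cells dead.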 Active and inactive are the calls of the source. How the source made its calls: active means growth percent below 10; inactive means the rest.

Columns and labels:
Assay in all cases: NCI-60 one-dose screen, 48 h (100 = growth as untreated, 0 = no growth, -100 = all killed)
SK-MEL-2 melanoma = settings: 10 µM unless noted
SN12C renal = settings: 10 µM unless noted
UO-31 renal = settings: 10 µM unless noted
TK-10 renal = settings: 10 µM unless noted
ACHN renal = settings: 10 µM unless noted
CAKI-1 renal = settings: 10 µM unless noted
A498 renal = settings: 10 µM unless noted
CCRF-CEM leukemia = settings: 10 µM unless noted
MOLT-4 leukemia = settings: 10 µM unless noted
SR leukemia = settings: 10 µM unless noted
OVCAR-8 ovarian = settings: 10 µM unless noted
OVCAR-5 ovarian = settings: 10 µM unless noted
SK-OV-3 ovarian = settings: 10 µM
IGROV1 ovarian = settings: 10 µM unless noted
OVCAR-3 ovarian = settings: 10 µM unless noted
HS 578T breast = settings: 10 µM unless noted
NCI/ADR-RES ovarian = settings: 10 µM unless noted
RPMI-8226 leukemia = settings: 10 µM
OVCAR-4 ovarian = settings: 10 µM unless noted

Measured: growth

Cc1nc2cc(Nc3nc(Cl)nc(Nc4ccc(F)cc4)n3)ccc2n1Cc1ccccc1
inactive: SK-MEL-2 melanoma 111% | SN12C renal 77.9% | UO-31 renal 80.7% | TK-10 renal 58.5% | ACHN renal 36.2% | CAKI-1 renal 87.7% | A498 renal 69.3% | CCRF-CEM leukemia 78.5% | MOLT-4 leukemia 90.6% | SR leukemia 57.5% | OVCAR-8 ovarian 81.5% | OVCAR-5 ovarian 86.3% | SK-OV-3 ovarian 95.9% | IGROV1 ovarian 83% | OVCAR-3 ovarian 94.2% | HS 578T breast 79.5% | NCI/ADR-RES ovarian 95.6%

COc1ccc(/C=C/C(=O)N2CCC(O)CC2)cc1OC1CCCC1
inactive: SK-MEL-2 melanoma 107% | SN12C renal 95% | UO-31 renal 87.8% | TK-10 renal 102% | ACHN renal 102% | CAKI-1 renal 93.1% | CCRF-CEM leukemia 119% | MOLT-4 leukemia 97.6% | SR leukemia 108% | RPMI-8226 leukemia 107% | OVCAR-8 ovarian 96.5% | OVCAR-5 ovarian 104% | OVCAR-4 ovarian 101% | IGROV1 ovarian 104% | OVCAR-3 ovarian 111% | HS 578T breast 96.1% | NCI/ADR-RES ovarian 106%

COc1ccc(S(=O)(=O)ON=C2C=C(C)C(=O)C(C)=C2)cc1
inactive: SK-MEL-2 melanoma 82.5% | SN12C renal 113% | UO-31 renal 80.4% | TK-10 renal 109% | ACHN renal 46% | CAKI-1 renal 61.6% | A498 renal 98.4% | CCRF-CEM leukemia 26.9% | SR leukemia 31.8% | RPMI-8226 leukemia 35.1% | OVCAR-8 ovarian 93.1% | OVCAR-5 ovarian 103% | OVCAR-4 ovarian 55.4% | SK-OV-3 ovarian 66.9% | IGROV1 ovarian 95% | OVCAR-3 ovarian 68.5% | HS 578T breast 101%

CCOC(=O)c1[nH]c2cc(Cl)ccc2c1[C@@H](C(=O)NC(C)(C)C)N(CC)C(=O)CCCCC#Cc1cccc2c1CN(C1CCC(=O)NC1=O)C2=O (stereo partly specified)
inactive: SN12C renal 24.4% | TK-10 renal 34.3% | ACHN renal 13% | CCRF-CEM leukemia 13.7% | MOLT-4 leukemia 10.1% | SR leukemia 12.7% | OVCAR-8 ovarian 10.9% | OVCAR-5 ovarian 39.6% | OVCAR-4 ovarian 13.2% | NCI/ADR-RES ovarian 16.8%
active: SK-MEL-2 melanoma -13.2% | UO-31 renal 0.0319% | CAKI-1 renal 7.95% | RPMI-8226 leukemia 7.28% | IGROV1 ovarian 8.84% | OVCAR-3 ovarian 8.96% | HS 578T breast -12.6%

COc1ccc(-n2ncc3c4nc(OC)c(S(=O)(=O)c5ccccc5)cc4ccc32)cc1
inactive: SK-MEL-2 melanoma 65.9% | SN12C renal 93% | UO-31 renal 76.4% | TK-10 renal 88.2% | ACHN renal 44.2% | CAKI-1 renal 88.7% | A498 renal 43.3% | CCRF-CEM leukemia 103% | MOLT-4 leukemia 98.4% | RPMI-8226 leukemia 95% | OVCAR-8 ovarian 52.7% | OVCAR-5 ovarian 91.3% | OVCAR-4 ovarian 45.5% | SK-OV-3 ovarian 55.8% | IGROV1 ovarian 92% | OVCAR-3 ovarian 77.2% | HS 578T breast 43.5% | NCI/ADR-RES ovarian 73.4%

COc1cccc(Nc2nc(NCCO)c3ccccc3n2)c1
inactive: SK-MEL-2 melanoma 103% | SN12C renal 81.6% | UO-31 renal 74.4% | TK-10 renal 106% | ACHN renal 79.7% | CAKI-1 renal 70.6% | A498 renal 43.8% | CCRF-CEM leukemia 22.4% | SR leukemia 47.1% | OVCAR-8 ovarian 81.9% | OVCAR-5 ovarian 101% | SK-OV-3 ovarian 102% | OVCAR-3 ovarian 61.5% | HS 578T breast 62.4% | NCI/ADR-RES ovarian 63.9%

CCC(C)Oc1cc(/C=N/NC(=O)c2cnn3c2NC(c2ccccc2)C3)ccc1OC (stereo unspecified)
inactive: SK-MEL-2 melanoma 35.6% | SN12C renal 47% | UO-31 renal 53.8% | TK-10 renal 70.7% | ACHN renal 40.7% | CAKI-1 renal 35.9% | CCRF-CEM leukemia 23.1% | MOLT-4 leukemia 24.9% | SR leukemia 25.8% | RPMI-8226 leukemia 45.7% | OVCAR-8 ovarian 47.2% | OVCAR-5 ovarian 61.3% | OVCAR-4 ovarian 48.3% | IGROV1 ovarian 48.1% | NCI/ADR-RES ovarian 18.6%
active: OVCAR-3 ovarian 2.52% | HS 578T breast -15.1%

COc1ccc(OC2=C(C#N)C(=N)N3c4ccccc4Sc4ccccc4C3N2)cc1 (stereo unspecified)
inactive: SK-MEL-2 melanoma 130% | SN12C renal 94.3% | UO-31 renal 59.5% | TK-10 renal 120% | ACHN renal 83.3% | CCRF-CEM leukemia 80.9% | MOLT-4 leukemia 139% | SR leukemia 104% | RPMI-8226 leukemia 88% | OVCAR-8 ovarian 102% | OVCAR-5 ovarian 102% | OVCAR-4 ovarian 112% | SK-OV-3 ovarian 79.3% | IGROV1 ovarian 63% | OVCAR-3 ovarian 92.1% | NCI/ADR-RES ovarian 85.2%

CCOC(=O)c1c(Cl)c2c(n1Cc1ccc(OC)cc1)-c1oncc1CCC2
inactive: SK-MEL-2 melanoma 103% | SN12C renal 57.6% | UO-31 renal 66.2% | TK-10 renal 84.8% | ACHN renal 73.9% | CAKI-1 renal 56.1% | A498 renal 65.5% | CCRF-CEM leukemia 62.2% | SR leukemia 23.7% | RPMI-8226 leukemia 52.4% | OVCAR-8 ovarian 81.5% | OVCAR-5 ovarian 90.1% | SK-OV-3 ovarian 105% | IGROV1 ovarian 84.4% | OVCAR-3 ovarian 102% | HS 578T breast 67.4% | NCI/ADR-RES ovarian 80.6%
